Mito fusion yeast = mitochondrial division inhibition or fusion activation; S. cerevisiae fusion-defective mutant growth rescue, CellTiterGlo 48 h; Potency, µM (titrated, usually from 46.1 µM), actives largely listed as activators; actives 0.23% (n = 320,000); also: nearly all actives have a fitted effect of over 45% in size
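Growth-rescue viability read-out: after 48 h at the non-permissive 37C in glycerol/ethanol YPEG, yeast mitochondrial fusion mutants are measured by CellTiterGlo luminescence; compounds (23 nl pinned per well) restoring growth score as division inhibitors or fusion activators.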
IDH1 R132H inh = human IDH1 R132H inhibition | O75874 | IDH1-R132H enzyme, NADPH consumption, diaphorase/resazurin fluorescence | Potency, µM (highest dose often 76.6 µM), usual class: inhibitors | actives 0.093% (n = 390,000) | AID 602179; also: nearly all actives have a fitted effect of over 65% in size
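IDH1-R132H (0.5 ug/mL dispensed) in pH 7.5 Tris buffer was preincubated 30 min with compound, then given a substrate mix of 0.016 mM NADPH and 2 mM alpha-KG for 80 min at room temperature; remaining NADPH was read by diaphorase/resazurin fluorescence.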
ClpP mod = qHTS Assay for Activators of ClpP; ATP-dependent Clp protease proteolytic subunit (Bacillus subtilis (strain 168)), P80244; purified B. subtilis ClpP, FRET peptide cleavage, 20 min; Potency, µM (highest dose often 57.5 µM); actives 1.9% (n = 340,000); AID 651965, 2013; active = well fitted falling curve with a large enough effect; inconclusive = small, poorly fitted or top-dose-only effect; inactive = no such curve, though single readings can be large or run the other way; also: the source files actives as falling curves though it sought activators and does not explain the sign; nearly all actives have a fitted effect of over 65% in size
Target sequence (P80244 whole entry, looked up): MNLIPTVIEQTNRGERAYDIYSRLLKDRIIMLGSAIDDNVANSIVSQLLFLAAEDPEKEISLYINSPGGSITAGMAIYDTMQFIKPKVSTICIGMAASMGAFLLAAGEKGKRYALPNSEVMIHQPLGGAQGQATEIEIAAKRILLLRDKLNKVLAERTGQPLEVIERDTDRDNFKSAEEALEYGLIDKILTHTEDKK
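Purified B. subtilis ClpP, 10 microg/mL final in Tris/HCl pH8 with KCl, BSA, glycerol and Tween-20, cleaved an Abz/nitrotyrosine-quenched decapeptide. Fluorescence (ex 320, em 430) was read at 0 and 20 min at room temperature. Delta was normalized to 5.8 microM ADEP and DMSO/no-enzyme controls.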
LDHA block = inhibitors of human lactate dehydrogenase A | activity change, % (values are at about 110 or 230 µM) | P00338 | AID 1347041 | actives 0.15% (n = 480,000) | purified LDHA, NADH/diaphorase-resazurin fluorescence; active compounds read low; in the data active = activity change below about -30%; inconclusive = mostly about -25% to -30%
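Human LDH5 (2 nM) was incubated with 0.06 mM NADH and 0.2 mM pyruvate for 5 min at room temperature in Tris pH 7.4. Remaining NADH was coupled through diaphorase/resazurin, and resorufin fluorescence was read at 0 and 20 min.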
RGS4 inh = inhibitors of human regulator of G protein signaling 4. Potency, µM (doses to about 114 µM), usual class: inhibitors. Transcreener GDP fluorescence polarization, RGS4-accelerated GTP hydrolysis. actives 0.039% (n = 390,000). P49798; also: nearly all actives have a fitted effect of over 75% in size
Target sequence (P49798 whole entry, looked up): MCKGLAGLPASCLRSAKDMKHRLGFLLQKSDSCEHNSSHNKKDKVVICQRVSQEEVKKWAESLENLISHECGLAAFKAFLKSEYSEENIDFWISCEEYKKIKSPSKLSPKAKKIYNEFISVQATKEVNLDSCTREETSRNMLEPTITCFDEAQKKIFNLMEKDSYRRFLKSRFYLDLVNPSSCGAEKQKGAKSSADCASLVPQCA
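MLSMR compounds (23 nl, pin-transferred) preincubated 10 min at room temperature with a 500nM (2x) first reagent, then RGS4 at 900nM (2x) plus Transcreener GDP mix added; fluorescence polarization (620/688 nm) read before and after 90 min at 30 °C.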
S-ASM inh = inhibitors of human secretory acid sphingomyelinase | AID 504937 | P17405 | placental ASM, HMU-PC fluorogenic substrate, 60 min | actives 0.006% (n = 340,000) | Potency, µM (series often up to 57.5 µM), actives largely listed as inhibitors
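Fluorogenic HMU-PC substrate (9 uM final) is turned over by placental ASM in 60 min at 37 C after a 10 min compound preincubation. Reaction ended by alkaline stop (pH 10), with fluorescence read at 386/447 nm.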
Hits are given with their value; . = inactive; ? = inconclusive; / = not tested or not shown; ! = not confirmed by another sample; [ ] = dose if it differs, or a comment. Only a selection was taken, and hits are over-represented in it overall. Unless noted, calls follow the shape of the dose curve; as a rule, active = well fitted curve in the direction sought with a large enough effect; inconclusive = small, poorly fitted or top-dose-only effect, or another doubt; inactive = no such curve, though single readings can be large; an effect the other way counts as inactive or inconclusive.

SMILES	Mito fusion yeast	IDH1 R132H inh	ClpP mod	LDHA block	RGS4 inh	S-ASM inh
CC(C)n1cnc2c(C(=O)N[C@H]3CN4CCC3CC4)cc(Cl)cc21	/	/	/	/	4.7µM	/
CCC(C)(C)n1nnnc1C(c1cccs1)N1CC=C(c2ccc(F)cc2)CC1 (stereo unspecified)	10µM	.	.	.	.	.
Fc1ccc(C2=CCN(C(c3cccs3)c3nnnn3CCc3ccccc3)CC2)cc1 (stereo unspecified)	?	.	.	.	?	.
Cc1ccc(NC(=O)c2cn(Cc3ccccc3)nn2)c(C)c1	/	/	/	.	/	/
Cc1cccc2nc(-c3ccccc3)c(-c3ccc(CN4CCC(n5c(=O)[nH]c6ccccc65)CC4)cc3)nc12	/	/	25µM	.	/	/
O=C(Oc1ccc(Cl)c2ccccc12)N1CCCCC1	.	.	28µM	.	.	.
C=CCn1c(O)c(C(C)=NCCCn2ccnc2)c(=O)[nH]c1=O	.	.	/	.	.	.
Nc1c(C(=O)OCC2CCCO2)c2nc3ccccc3nc2n1Cc1cccs1 (stereo unspecified)	.	.	.	.	.	.
COc1ccc(-n2c(/C=C/c3ccco3)nc3ccccc3c2=O)cc1	/	/	/	.	/	/
O=C(Oc1c(Cl)cc(Cl)c2ccccc12)N1CCCCC1	.	.	.	.	.	.
COc1ccc(-n2c(CN3CCOCC3)nc3ccccc3c2=O)c(OC)c1	.	.	.	.	.	.
Cn1cc(C(=O)OCC(=O)Nc2c(F)cccc2F)c2ccccc21	/	/	/	.	/	/
CCOc1ccc(-c2cc(C)[n+](CCN3CCOCC3)c(-c3ccc(OCC)cc3)c2)cc1	.	.	/	.	.	.
C=CCn1c(O)c(C(C)=NCCCN(C)C)c(=O)[nH]c1=O	.	.	14µM	.	.	.
CC12CN3CC(C)(CN(C1)C3c1ccccn1)C2=O (stereo unspecified)	/	/	/	.	/	/
c1ccc(Nc2ccc(Nc3ccccc3)cc2)cc1	?	.	?	.	.	.
COc1ccc2c(c[n+](C)c3c4cc5c(cc4ccc23)OCO5)c1OC	5.8µM	/	/	/	6.7µM	/
COc1ccccc1CNCCc1ccccc1	/	/	/	.	/	/
Cc1[nH]nc2c1C(c1ccccc1)SCC(=O)N2 (stereo unspecified)	/	/	/	.	/	/
CC(OC(=O)c1cn(C)c2ccccc12)C(=O)Nc1ccc(C(N)=O)cc1 (stereo unspecified)	/	/	/	.	/	/
COc1cccc(-c2sc3ccccc3c2-c2ccc(OCCN3CCOCC3)cc2)c1	/	.	32µM	.	.	?
CC(Oc1ccc(Cl)cc1Cl)C(=O)Nc1ccc(S(=O)(=O)Nc2cnc3ccccc3n2)cc1 (stereo unspecified)	.	.	16µM	.	.[11.4 µM]	.
O=C1CC=C2C3CC4N(CCC45c4cc(O)c(O)cc4N1C25)CC3=CCBr (stereo unspecified)	/	.	35µM	.	.	.
Cc1ccc(C2CC(=O)C(C=NCCN3CCN(C(=O)Cc4ccccc4)CC3)=C(O)C2)cc1 (stereo unspecified)	.	.	32µM	.	.[11.4 µM]	.
CCOC(=O)c1c(NS(=O)(=O)c2ccccc2)n(CCCOC)c2nc3ccccc3nc12	.	.	28µM	.	.	.
SMILES	Mito fusion yeast	IDH1 R132H inh	ClpP mod	LDHA block	RGS4 inh	S-ASM inh
CCOc1cc(CN2CCN(C(=O)COc3ccc4ccccc4c3)CC2)ccc1OC	/	/	/	.	/	/
Cc1[nH]nc2c1C(c1ccc(-c3ccccc3F)o1)SCC(=O)N2 (stereo unspecified)	/	/	/	.	/	/
COCCNC(=O)c1c(N)n(CCC(C)C)c2nc3ccccc3nc12	.	.	16µM	.	.	.
CC(=O)N1CCN(c2ccc(OC[C@H]3CO[C@](Cn4ccnc4)(c4ccc(Cl)cc4Cl)O3)cc2)CC1	0.41µM!	.	.	.	?	.
O=C(CN1CCN(C(=O)Cc2c[nH]c3ccccc23)CC1)NC1CC1	/	/	/	.	/	/
C[N+]12CCC(CC1)C(C(O)(c1ccccc1)c1cccs1)C2 (stereo unspecified)	.	.	.	-36	.	.
CNC(=O)NC(=O)CN1CCN(C(=O)Cc2cccc(OC)c2)CC1	/	/	/	.	/	/
Cc1cccc(OCC(=O)N2CCN(Cc3cccnc3)CC2)c1	.	.	28µM	-33	.	.
Cc1oc(-c2ccccc2)nc1CN1C(=O)CN=C(c2ccccc2)c2ccccc21	13µM	.	.	.	.	.
CCOc1ccccc1-n1c(O)c(C=NCCCN(CC)CC)c(=O)[nH]c1=O	.	.	32µM	.	.	.
Cc1cccc(C)c1-n1nnnc1C1(NC(C)C)CCCCC1	/	/	/	.	/	/
CC(Nc1ccc([N+](=O)[O-])c2nonc12)c1ccc(Cl)cc1 (stereo unspecified)	/	/	/	.	/	/
Cc1cc(N(CCCl)CCCl)ccc1/C=N/NC(=O)c1ccco1	.	.	.	.	.	.
COC(=O)c1c(N)n(Cc2ccc(OC)cc2)c2nc3ccccc3nc12	.	.	10µM	.	.	.
COCCNC(=O)c1c(NC(=O)c2ccc(Br)o2)n(Cc2ccccc2)c2nc3ccccc3nc12	7.1µM	.	.	.	.	.
Cc1ccc(OCC(=O)N2CCN(Cc3ccc(F)cc3)CC2)cc1	/	/	.	.	.	/
COc1cc(OC)cc(-c2sc3ccc(OC)cc3c2-c2ccc(OCCN3CCOCC3)cc2)c1	/	.	8.9µM	.	.	?
Cc1[nH]nc2c1C(c1ccc(-c3ccc(Cl)cc3)o1)SCC(=O)N2 (stereo unspecified)	/	/	/	.	/	/
CC(C)CCn1c(N)c(C(=O)NCc2cccs2)c2nc3ccccc3nc21	.	.	14µM	.	.	.
Cc1ccc2c(c1)CC1(CN2C)C(=O)NC(=O)N(CCC2=CCCCC2)C1=O (stereo unspecified)	.	.	16µM	.	.	.
CCCCn1c(O)c(C(CC)=Nc2ccc(C(=O)O)cc2)c(=O)[nH]c1=O	.	.	2.5µM	.	.[11.4 µM]	.
c1ccc2sc(NC3=NCCN3)nc2c1	3.2µM	.	.	.	.	.
Nc1c(C(=O)NCc2ccco2)c2nc3ccccc3nc2n1CCN1CCCCC1	.	.	.	.	.	.
CC(C)OCCCNC(=O)c1c(N)n(Cc2cccs2)c2nc3ccccc3nc12	?	.	10µM	.	.	.
Cc1ccccc1-c1nc(CN2C(=O)CN=C(c3ccccc3)c3ccccc32)c(C)o1	/	.	.	.	.	/
NC(N)=NC(=O)c1nc(Cl)c(N)nc1N	16µM!	.	.	.	?	.
Cc1cc(S(=O)(=O)NCC(C)C)ccc1OCC(=O)N1CCN(Cc2ccccc2)CC1	.	.	16µM	.	.	.
COCCCn1c(N)c(C(=O)OCCOC)c2nc3ccccc3nc21	.	.	.	.	.[11.4 µM]	.
CCOC(=O)c1cccc(NC(=O)c2cnc(N3CCCCC3)c3ccccc23)c1	/	.	28µM	.	.	/
COc1ccccc1C1SCC(=O)Nc2c1c(C)nn2C (stereo unspecified)	/	/	/	.	/	/

Screening results as filed in PubChem BioAssay.
